Here are results for eleven molecules from PubChem BioAssay.

In one experiment the target is Albumin (Bos taurus) (UniProt P02769). The experiment is described as follows: compounds binding labelled BSA control protein – biochemical, small-molecule microarray, Alexa647 label, 635/667 nm fluorescence, artefact control for SMM control protein annotation, profiling panel (AID 1118).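 Also: score merges 667 nm emission intensity and signal-to-noise per printed compound spot.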 The note with it: BSA-A647 binding, fluorescence 635 nm, higher = more signal.
Chain of Albumin (Bos taurus) (P02769 whole entry, looked up): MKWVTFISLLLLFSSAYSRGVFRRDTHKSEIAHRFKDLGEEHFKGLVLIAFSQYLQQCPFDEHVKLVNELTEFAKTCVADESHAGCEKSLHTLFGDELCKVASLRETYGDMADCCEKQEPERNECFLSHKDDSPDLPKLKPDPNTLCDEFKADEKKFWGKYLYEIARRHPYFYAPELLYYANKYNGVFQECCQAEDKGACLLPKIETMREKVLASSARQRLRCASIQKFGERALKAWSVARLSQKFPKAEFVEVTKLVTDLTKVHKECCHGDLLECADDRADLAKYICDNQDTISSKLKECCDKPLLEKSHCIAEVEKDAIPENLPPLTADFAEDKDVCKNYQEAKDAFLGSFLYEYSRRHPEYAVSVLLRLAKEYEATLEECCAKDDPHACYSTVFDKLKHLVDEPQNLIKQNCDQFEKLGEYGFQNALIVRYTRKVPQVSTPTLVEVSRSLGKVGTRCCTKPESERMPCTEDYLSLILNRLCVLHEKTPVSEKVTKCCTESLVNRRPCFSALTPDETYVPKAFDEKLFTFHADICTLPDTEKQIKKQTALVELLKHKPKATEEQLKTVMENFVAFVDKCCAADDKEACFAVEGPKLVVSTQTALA
A short description of experiment [1]: probe aXIP binding to arrayed compounds – biochemical, NeuroSMM set, 635/667 nm fluorescence, primary screen (AID 1119).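 Also: probe is the protein aXip251-270 applied at 1 µg/mL to compound-printed slides; binding of probe to printed compounds measured as 667 nm fluorescence plus signal to noise.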 The note with it: small-molecule microarray, higher = more signal, called active from +8 up or from −8 down.
A short description of experiment [2]: probe aNOTCH3 binding on compound microarray – biochemical, small-molecule microarray, 635/667 nm fluorescence, primary screen (AID 1120).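 Also: probe is a biotin-tagged antibody raised against NOTCH3 rather than NOTCH3 protein; score merges spot fluorescence near 667 nm with spot signal to noise.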 The note with it: higher = more signal.
Experiment [3] can be described thus: probe aNOTCH2 binding on compound microarray – biochemical, small-molecule microarray, 635/667 nm fluorescence, primary screen (AID 1121).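 Also: score merges feature fluorescence read at 667 nm with its signal to noise.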 Particulars: higher = more signal.
In experiment [4] the target is Carbonic anhydrase 2 (Homo sapiens) (UniProt P00918). The experiment is described as follows: compounds binding carbonic anhydrase 2 – biochemical, small-molecule microarray, Alexa647-labelled CAII, profiling panel (AID 1122). Particulars: CAII-A647 binding fluorescence, higher = more signal.
The nature of experiment [5]: COS7 lysate on small-molecule microarray, probe aHis, 635 nm (AID 1123).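 Also: z-score combines 667nm fluorescence intensity with signal-to-noise per printed compound spot.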 The note with it: COS7 cell lysate, fluorescence, higher = more signal.
Experiment [6] is described as follows: probe aLAP1 signal on lysate-treated microarray – cell lysate, small-molecule microarray, COS7 lysate, primary screen (AID 1124).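 Also: lysate comes from COS7 cells expressing LAP1 and is applied at 0.3 µg/mL; score merges spot fluorescence near 667 nm with signal-to-noise over triplicate slides.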 Particulars: probe aLAP1, fluorescence, higher = more signal.
Another experiment relates to Sam68 (KHDRBS1). The experiment can be described thus: compounds binding KHDRBS1 protein – biochemical, small-molecule microarray, 635 nm fluorescence, primary screen (AID 1125).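 Also: score merges 667 nm channel intensity with signal to noise over triplicate slides.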 Particulars: higher = more signal.
The test system of experiment [7] is Chordin-like protein 2 (CHRDL2). The experiment can be described thus: compounds binding chordin-like 2 – biochemical, small-molecule microarray, 635 nm fluorescence, primary screen (AID 1126).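 Also: printed compound slides probed with Chrdl2 protein at 4 µg/mL for 1 h at 4 C; score merges 667 nm emission intensity with signal to noise over three replicate slides.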 Particulars: fluorescence 635 nm, higher = more signal.
Experiment [8] deals with Concanavalin-A (Canavalia ensiformis) (UniProt P02866). The experiment is described as follows: compounds binding concanavalin A lectin – biochemical, small-molecule microarray, Alexa647 label, 635 nm, artefact control for SMM control protein annotation, primary screen (AID 1127).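 Also: z combines 667 nm emission intensity with signal-to-noise across three replicate slides.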 The note with it: ConA-A647 binding fluorescence, higher = more signal.
Chain of Concanavalin-A (Canavalia ensiformis) (P02866 whole entry, looked up): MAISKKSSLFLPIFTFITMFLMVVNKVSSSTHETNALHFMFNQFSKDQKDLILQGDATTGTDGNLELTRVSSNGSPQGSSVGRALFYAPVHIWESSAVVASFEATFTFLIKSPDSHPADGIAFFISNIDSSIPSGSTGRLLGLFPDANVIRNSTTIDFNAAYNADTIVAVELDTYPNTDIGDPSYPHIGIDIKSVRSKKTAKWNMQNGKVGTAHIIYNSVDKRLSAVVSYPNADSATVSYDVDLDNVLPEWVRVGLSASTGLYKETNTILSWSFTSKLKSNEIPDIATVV

Structures are written as SMILES. Activity calls are given as the source filed them.

Consider `O=C1NC(=O)C2C1C=CC(C(O)c1cccs1)N2Nc1ccc(Cl)cc1Cl` (stereo not given), for which the composite z-score with Albumin (Bos taurus) worked out at 0.165; in experiment [2], 0.267; in experiment [3] it was 0.181; in [4] it was 0.723; in [5] it was 1.03; in experiment [6] it was 0.293. Besides, the composite z-score with Sam68 (KHDRBS1) was -0.374; in experiment [7], -0.352; in experiment [8], -0.376. Also, the composite Z-score in experiment [1] was -0.196 (inactive).

Consider `O=C(CS)NCCCCCCNC(=O)[C@@H]1C[C@@H]2C(=O)NCC(=O)N2[C@@H]1c1cccc(OCCO)c1`, for which the composite z-score with Albumin (Bos taurus) is -0.607; in [2], -0.446; in [3] it was -0.398; in [4], 0.679; in [5], 2.91; in [6] it was 0.71. The composite z-score in the experiment on Sam68 (KHDRBS1) worked out at 0.318; in experiment [7], 0.26; in experiment [8] it was 0.625. Further, the composite Z-score in experiment [1] is 0.359 (inactive).

With `C=CCOC(=O)[C@H]1[C@@H]2C(=O)O[C@@H](c3ccccc3)[C@@H](c3ccccc3)N2[C@@H](c2ccc(OCCOC(=O)[C@H]3C[C@H]4C(=O)N[C@@H](CCCCNC(C)=O)C(=O)N4[C@H]3c3ccc(O)cc3)cc2)[C@]12C(=O)Nc1ccc(I)cc12`, the composite z-score in the experiment with Albumin (Bos taurus) was -0.0312; in experiment [2], 0.0876; in [3], -0.147; in experiment [4], 0.253; in [5], 0.837; in [6], 0.0563. The composite z-score with Sam68 (KHDRBS1) came out at 1.22; in experiment [7], 1.25; in experiment [8], 1.09. Also, in experiment [1], the composite Z-score was 0.745 (inactive).

Regarding `[N-]=[N+]=NCc1ccccc1C[C@]1(C(N)=O)COC(c2ccc(OCCCO)cc2)=N1`, the composite z-score with Albumin (Bos taurus) worked out at 0.624; in experiment [2], 0.0225; in experiment [3], 0.106; in [4], 0.656; in experiment [5], 2.24; in [6], 1.29. For the same molecule, the composite z-score is 0.48 in the experiment on Sam68 (KHDRBS1), -0.846 in experiment [7] and 0.556 in experiment [8]. In addition, the composite Z-score in [1] was 0.155 (inactive).

On to `CO[C@H]1O[C@H](CO)[C@@H](OC(=O)Nc2ccc(C(F)(F)F)cc2)[C@H](OC(=O)Nc2ccc3c(c2)OCO3)[C@@H]1OC(=O)Nc1ccc2c(c1)OCO2`, for which the composite z-score was 0.835 in the experiment with Albumin (Bos taurus); 0.149 in experiment [2]; -0.164 in experiment [3]; 0.238 in [4]; 1.83 in experiment [5]; 0.579 in experiment [6]. Further, the composite z-score in the experiment on Sam68 (KHDRBS1) came to 1.33; in experiment [7], 0.0643; in experiment [8], 1.14. Also, the composite Z-score in experiment [1] is -0.279 (inactive).

Take `CN(C)CCCCCCNC(=O)[C@H]1C[C@H]2C(=O)N3CCC[C@H]3C(=O)N2[C@H]1c1ccc(O)cc1`: the composite z-score with Albumin (Bos taurus) was -0.584; in experiment [2], 0.377; in experiment [3], -0.0438; in experiment [4] it was 0.561; in experiment [5], 2.04; in experiment [6], 0.81. For the same molecule, the composite z-score is 1.34 in the experiment with Sam68 (KHDRBS1), 1.43 in experiment [7] and 1.22 in [8]. Further, in experiment [1], the composite Z-score was 0.233 (inactive).

`Cc1ccc(S[C@]2(C(=O)O)CC(=O)N(C(C)C)[C@@H]2c2ccc(CO)cc2I)cc1`: the composite z-score with Albumin (Bos taurus) was 0.162; in [2], 0.208; in [3], 0.164; in experiment [4], 0.566; in experiment [5] it was 1.99; in experiment [6], 0.73. The composite z-score was 0.784 in the experiment with Sam68 (KHDRBS1), -0.17 in experiment [7] and 1.03 in [8]. The composite Z-score in [1] is 0.556 (inactive).

On to `C=C(C)[C@@H]1CC=C(C(O)C2C=CC3C(=O)N(C)C(=O)C3N2Nc2ccccc2)CC1` (stereo not given in full), for which the composite z-score with Albumin (Bos taurus) was 0.203; in experiment [2] it was 0.15; in experiment [3] it was -0.0617; in experiment [4], 0.372; in experiment [5], 0.491; in [6], 0.201. The values for the composite z-score (with Sam68 (KHDRBS1); in experiment [7]; in experiment [8]) were 0.838, 1.38 and 0.183, respectively. Further, in experiment [1], the composite Z-score is 0.0898 (inactive).

Regarding `C[C@H]1NC(=O)[C@@]23C(=O)N[C@@H](Cc4ccccc4)C2[C@H](C)[C@@]2(C)O[C@H]2C3/C=C/C/C=C\CNC(=O)[C@@H]2CCCN2C1=O` (stereo not given in full), the composite z-score with Albumin (Bos taurus) was -0.274; in experiment [2] it was -0.229; in experiment [3] it was -0.14; in [4], 0.507; in [5], 0.0441; in experiment [6], -0.301. Also, the composite z-score in the experiment with Sam68 (KHDRBS1) was 0.574; in experiment [7], 0.258; in [8], 1.13. Moreover, in experiment [1], the composite Z-score is 0.542 (inactive).

In the case of `CCCCCN1CC=CC23O[C@@H]4C=CCCOC(=O)C4[C@H]2C(=O)N(CCCCCO)[C@@H]3C1=O` (stereo not given in full), the composite z-score in the experiment with Albumin (Bos taurus) is 0.337; in experiment [2], -0.213; in [3], -0.142; in experiment [4], 0.846; in [5] it was 0.718; in experiment [6], 0.57. The values for the composite z-score (with Sam68 (KHDRBS1); in experiment [7]; in [8]) were -1.22, -0.17 and -0.406, respectively. In experiment [1], the composite Z-score is 0.0269 (inactive).

In the case of `CCN(CC)c1ccc(N2CC=CC34O[C@@H]5C=CCCOC(=O)C5[C@H]3C(=O)N(CCCCCCO)[C@@H]4C2=O)cc1` (stereo not given in full), the composite z-score with Albumin (Bos taurus) is 0.254; in [2] it was -0.276; in [3], -0.203; in experiment [4], 0.885; in experiment [5] it was 2.79; in experiment [6], 1.46. Further, the composite z-score was 0.114 in the experiment on Sam68 (KHDRBS1), -0.489 in experiment [7] and -0.1 in experiment [8]. Besides, in experiment [1], the composite Z-score is 0.469 (inactive).
